Compounds without any hit were thinned out: in the full panel of roughly 83,000, 20% have a hit.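 Compound tested at a single concentration for 48 hours in 96-well plates; a percent growth value below 10 was scored as active.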 The source made the active and inactive calls.
Columns and labels:
Test in all cases: NCI-60 one-dose screen, 48 h (100 = growth as untreated, 0 = no growth, -100 = all killed)
Conditions in all cases: 10 µM unless noted
EKVX NSCLC = tested on: EKVX NSCLC
SN12C renal = tested on: SN12C renal
UO-31 renal = tested on: UO-31 renal
TK-10 renal = tested on: TK-10 renal
ACHN renal = tested on: ACHN renal
CAKI-1 renal = tested on: CAKI-1 renal
A498 renal = tested on: A498 renal
CCRF-CEM leukemia = tested on: CCRF-CEM leukemia
MOLT-4 leukemia = tested on: MOLT-4 leukemia
RPMI-8226 leukemia = tested on: RPMI-8226 leukemia
OVCAR-8 ovarian = tested on: OVCAR-8 ovarian
OVCAR-5 ovarian = tested on: OVCAR-5 ovarian
OVCAR-4 ovarian = tested on: OVCAR-4 ovarian
SK-OV-3 ovarian = tested on: SK-OV-3 ovarian
IGROV1 ovarian = tested on: IGROV1 ovarian
OVCAR-3 ovarian = tested on: OVCAR-3 ovarian
NCI/ADR-RES ovarian = tested on: NCI/ADR-RES ovarian
T-47D breast = tested on: T-47D breast
HS 578T breast = tested on: HS 578T breast
SR leukemia = tested on: SR leukemia

Measured: growth

Cn1cc(-c2csc(-c3cn(C)c4ncccc34)n2)c2cc(Br)cnc21
inactive: EKVX NSCLC 84.4% | SN12C renal 89.4% | UO-31 renal 100% | TK-10 renal 115% | ACHN renal 95.5% | CAKI-1 renal 85.3% | A498 renal 79% | CCRF-CEM leukemia 80% | MOLT-4 leukemia 85% | RPMI-8226 leukemia 79.3% | OVCAR-8 ovarian 94.3% | OVCAR-5 ovarian 88.1% | OVCAR-4 ovarian 92.1% | SK-OV-3 ovarian 105% | IGROV1 ovarian 110% | OVCAR-3 ovarian 119% | NCI/ADR-RES ovarian 79.2% | T-47D breast 77%

Cn1cc(-c2csc(-c3c[nH]c4ncccc34)n2)c2cc(F)cnc21
inactive: EKVX NSCLC 51.9% | SN12C renal 78.1% | UO-31 renal 55.6% | TK-10 renal 54.3% | ACHN renal 53.3% | CAKI-1 renal 45.1% | A498 renal 70.4% | CCRF-CEM leukemia 66.1% | MOLT-4 leukemia 80.5% | RPMI-8226 leukemia 70.3% | OVCAR-8 ovarian 77.5% | OVCAR-5 ovarian 87.1% | OVCAR-4 ovarian 62.4% | SK-OV-3 ovarian 81.8% | IGROV1 ovarian 66.5% | OVCAR-3 ovarian 87.8% | NCI/ADR-RES ovarian 63% | T-47D breast 43.7%

CCOC(=O)c1c2c(c(C)n1Cc1ccc(OC)cc1)-c1nc(N)ncc1CC2
inactive: EKVX NSCLC 98.8% | SN12C renal 95.3% | UO-31 renal 90% | TK-10 renal 130% | ACHN renal 106% | CAKI-1 renal 101% | A498 renal 111% | CCRF-CEM leukemia 126% | MOLT-4 leukemia 93.6% | RPMI-8226 leukemia 119% | OVCAR-8 ovarian 115% | OVCAR-5 ovarian 103% | OVCAR-4 ovarian 112% | SK-OV-3 ovarian 107% | OVCAR-3 ovarian 104% | HS 578T breast 111% | NCI/ADR-RES ovarian 104% | T-47D breast 105%

O=C(c1ccccc1)c1ccccc1Cl
inactive: EKVX NSCLC 101% | SN12C renal 101% | UO-31 renal 86.7% | TK-10 renal 94.6% | ACHN renal 112% | CAKI-1 renal 109% | A498 renal 86.1% | CCRF-CEM leukemia 86.3% | MOLT-4 leukemia 94.2% | RPMI-8226 leukemia 88.5% | OVCAR-8 ovarian 108% | OVCAR-5 ovarian 104% | SK-OV-3 ovarian 108% | IGROV1 ovarian 106% | OVCAR-3 ovarian 106% | HS 578T breast 102% | NCI/ADR-RES ovarian 105% | T-47D breast 98.9%

c1ccc(-n2nnnc2-c2cccc3ccccc23)cc1
active: CCRF-CEM leukemia 9.58% | SK-OV-3 ovarian 5.6% | NCI/ADR-RES ovarian -12.6%
inactive: EKVX NSCLC 54.1% | SN12C renal 39.9% | UO-31 renal 28.7% | TK-10 renal 13.8% | ACHN renal 52.9% | CAKI-1 renal 21.8% | A498 renal 32.6% | SR leukemia 20.5% | OVCAR-8 ovarian 30.5% | OVCAR-5 ovarian 35.5% | OVCAR-4 ovarian 59.6% | IGROV1 ovarian 31.4% | T-47D breast 31.8%

COc1ccc(-c2cc(Cc3cccs3)c(=O)n(Cn3ccc4ccccc43)n2)cc1
inactive: EKVX NSCLC 101% | SN12C renal 97.7% | UO-31 renal 83% | TK-10 renal 98.1% | ACHN renal 102% | CAKI-1 renal 95.7% | A498 renal 98.9% | CCRF-CEM leukemia 66% | SR leukemia 87% | RPMI-8226 leukemia 88% | OVCAR-8 ovarian 99.2% | OVCAR-5 ovarian 99.9% | OVCAR-4 ovarian 111% | SK-OV-3 ovarian 106% | IGROV1 ovarian 124% | OVCAR-3 ovarian 111% | HS 578T breast 112% | NCI/ADR-RES ovarian 107% | T-47D breast 109%

O=C(Nc1ccc(Cl)cc1)Nc1ccc(Oc2nncc3ccccc23)cc1
inactive: EKVX NSCLC 26.7% | TK-10 renal 27.5% | CAKI-1 renal 18.7% | A498 renal 24.5% | OVCAR-8 ovarian 19.4% | SK-OV-3 ovarian 56.7% | HS 578T breast 37.5% | NCI/ADR-RES ovarian 37.6% | T-47D breast 10.2%
active: SN12C renal -3.83% | UO-31 renal -51.6% | ACHN renal -15.1% | CCRF-CEM leukemia 8.7% | SR leukemia 2.64% | RPMI-8226 leukemia -0.0795% | OVCAR-5 ovarian -16% | OVCAR-4 ovarian -20.8% | IGROV1 ovarian 8.16% | OVCAR-3 ovarian -62.8%

Oc1[nH]c2ccccc2c1/C=c1/ccc2c(c1)N=C(c1cc(F)cc(F)c1)N=2
active: CCRF-CEM leukemia -3.33%
inactive: EKVX NSCLC 70.7% | SN12C renal 68.2% | UO-31 renal 60.2% | TK-10 renal 114% | ACHN renal 50.9% | CAKI-1 renal 52.1% | A498 renal 60.5% | SR leukemia 19.9% | RPMI-8226 leukemia 27.5% | OVCAR-8 ovarian 76.9% | OVCAR-5 ovarian 85% | OVCAR-4 ovarian 57.8% | SK-OV-3 ovarian 85% | IGROV1 ovarian 63.3% | OVCAR-3 ovarian 55.9% | HS 578T breast 69.4% | NCI/ADR-RES ovarian 61.4% | T-47D breast 40.3%

O=C(CSc1nc2c(n1Nc1ccccc1)-c1ccccc1SC2)Nc1nc(-c2ccc(Cl)cc2)cs1
inactive: EKVX NSCLC 69.8% | SN12C renal 73.8% | UO-31 renal 79.7% | TK-10 renal 110% | ACHN renal 96.5% | CAKI-1 renal 72.8% | A498 renal 55% | CCRF-CEM leukemia 44.8% | SR leukemia 27% | RPMI-8226 leukemia 86.1% | OVCAR-8 ovarian 57.3% | OVCAR-5 ovarian 93.6% | SK-OV-3 ovarian 82.9% | IGROV1 ovarian 86% | OVCAR-3 ovarian 65.7% | HS 578T breast 23.4% | NCI/ADR-RES ovarian 66% | T-47D breast 66.8%
active: OVCAR-4 ovarian 8.37%

CC1=NN(c2ccccc2Cl)C(=O)/C1=C\c1cn(S(=O)(=O)c2ccc(C)cc2)c2ccccc12
inactive: EKVX NSCLC 98% | SN12C renal 97.5% | UO-31 renal 78.2% | TK-10 renal 167% | ACHN renal 97.5% | CAKI-1 renal 87.8% | A498 renal 117% | CCRF-CEM leukemia 135% | MOLT-4 leukemia 173% | RPMI-8226 leukemia 113% | OVCAR-8 ovarian 108% | OVCAR-5 ovarian 88.1% | SK-OV-3 ovarian 105% | OVCAR-3 ovarian 110% | HS 578T breast 116% | NCI/ADR-RES ovarian 85.1% | T-47D breast 91.5%

CC(c1ccccn1)C(C)(O)C(C)c1ccccn1 (stereo not given)
inactive: EKVX NSCLC 95.3% | SN12C renal 103% | UO-31 renal 90.2% | TK-10 renal 99.6% | ACHN renal 103% | CAKI-1 renal 104% | A498 renal 105% | CCRF-CEM leukemia 114% | MOLT-4 leukemia 65.1% | OVCAR-8 ovarian 101% | OVCAR-5 ovarian 98% | OVCAR-4 ovarian 112% | SK-OV-3 ovarian 114% | IGROV1 ovarian 112% | HS 578T breast 104% | NCI/ADR-RES ovarian 107% | T-47D breast 118%

c1ccc(N2CCN(c3nncc4ccccc34)CC2)nc1
inactive: EKVX NSCLC 110% | SN12C renal 102% | UO-31 renal 96% | TK-10 renal 105% | ACHN renal 115% | CAKI-1 renal 109% | A498 renal 97.8% | CCRF-CEM leukemia 102% | SR leukemia 103% | RPMI-8226 leukemia 107% | OVCAR-8 ovarian 97.8% | OVCAR-5 ovarian 105% | OVCAR-4 ovarian 109% | SK-OV-3 ovarian 104% | IGROV1 ovarian 116% | OVCAR-3 ovarian 99.9% | HS 578T breast 109% | NCI/ADR-RES ovarian 109% | T-47D breast 101%

Nc1ncc(-c2cnn(C3CCNCC3)c2)cc1-c1nc2cc(Cl)ccc2o1
active: EKVX NSCLC -27.6% | SN12C renal -100% | UO-31 renal -100% | TK-10 renal -94.1% | ACHN renal -96.8% | CAKI-1 renal -76.9% | A498 renal -99.9% | CCRF-CEM leukemia -100% | RPMI-8226 leukemia -81% | OVCAR-8 ovarian -52.5% | OVCAR-5 ovarian -81.2% | OVCAR-4 ovarian -83.1% | SK-OV-3 ovarian -81.5% | OVCAR-3 ovarian -100% | HS 578T breast -68.4% | NCI/ADR-RES ovarian -50.5% | T-47D breast -77.4%

NCCCc1nnc(CCC(=O)c2nc3ccccc3[nH]2)o1
inactive: EKVX NSCLC 117% | SN12C renal 92.3% | UO-31 renal 91.8% | TK-10 renal 102% | ACHN renal 97.1% | CAKI-1 renal 103% | A498 renal 97.4% | CCRF-CEM leukemia 90.9% | MOLT-4 leukemia 98.2% | RPMI-8226 leukemia 101% | OVCAR-8 ovarian 110% | SK-OV-3 ovarian 106% | IGROV1 ovarian 104% | OVCAR-3 ovarian 119% | HS 578T breast 112% | NCI/ADR-RES ovarian 97.9% | T-47D breast 97.7%

O=C(/C=C/c1cc2ccccc2[nH]c1=O)c1ccc(O)cc1
active: SR leukemia -0.193% | OVCAR-3 ovarian -18.8% | HS 578T breast -27.2%
inactive: EKVX NSCLC 87.5% | SN12C renal 47.5% | UO-31 renal 45.6% | TK-10 renal 50.1% | ACHN renal 66.2% | CAKI-1 renal 40.9% | A498 renal 56.2% | MOLT-4 leukemia 30.9% | OVCAR-8 ovarian 22.3% | OVCAR-5 ovarian 78.6% | OVCAR-4 ovarian 62.9% | SK-OV-3 ovarian 39.8% | IGROV1 ovarian 53.8% | NCI/ADR-RES ovarian 36.4% | T-47D breast 66.1%

CCCCCCCCSc1ncnc2c1ncn2CO
inactive: EKVX NSCLC 55.5% | SN12C renal 76.4% | UO-31 renal 86.6% | TK-10 renal 89.9% | ACHN renal 81% | CAKI-1 renal 72.6% | A498 renal 106% | MOLT-4 leukemia 85.8% | SR leukemia 115% | RPMI-8226 leukemia 60.7% | OVCAR-8 ovarian 90.4% | OVCAR-4 ovarian 60.3% | SK-OV-3 ovarian 83.1% | IGROV1 ovarian 93.3% | OVCAR-3 ovarian 78.2% | HS 578T breast 95.6% | NCI/ADR-RES ovarian 86.8% | T-47D breast 62%

Oc1ccc(-c2nn(-c3ccccc3)cc2-c2nc3ccccc3s2)cc1
inactive: EKVX NSCLC 79.5% | SN12C renal 85.3% | UO-31 renal 55.4% | TK-10 renal 142% | ACHN renal 91.1% | CAKI-1 renal 82% | A498 renal 81.7% | MOLT-4 leukemia 87.8% | SR leukemia 75.4% | OVCAR-8 ovarian 93.5% | OVCAR-5 ovarian 108% | OVCAR-4 ovarian 86.2% | SK-OV-3 ovarian 99% | IGROV1 ovarian 80.9% | OVCAR-3 ovarian 85.3% | HS 578T breast 92.4% | NCI/ADR-RES ovarian 81.1% | T-47D breast 53%
